Bioassay records as filed in PubChem BioAssay.
Shown is part of a subset that was picked to be rich in hits.
CXXC DNA block: inhibitors of human MLL CXXC domain-DNA interaction; Q03164; MLL-CXXC / FITC-HOXA9 DNA fluorescence polarization; Potency, µM (doses to about 115 µM), for the others: top-dose activity change, negative = inhibition, most hits filed as inhibitors; 290,000 tested, 0.037% active; AID 2662; active = well fitted inhibition curve with a large enough effect in the polarisation, with a control signal flat, not every such curve was filed as active; inconclusive = small, poorly fitted or top-dose-only effect, or effect the other way, or a change in a side signal; inactive = no such curve, though single readings can be large or run the other way; the % refers to the polarisation; also: potency is read from the fitted curve at half-maximal effect
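Purified MLL-CXXC (added from a 7 uM solution) was preincubated 5 min at ambient with pinned compounds in 50 mM Tris-HCl pH 7.5, 50 mM NaCl, 1 mM DTT, 0.05% BSA. Fluorescein-labeled HOX-A9 DNA (50 nM solution) followed, 30 min, then polarization read.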
p53 reactivator: mutant p53 re-activation in reporter cells; H1299 p53-A138V BP100-luciferase reporter, luminescence, 24 h; Potency, µM (top dose mostly 92.2 µM), inactives show top-dose activity change, positive = activation, hits mostly activators; 320,000 tested, 0.063% active; active = well fitted activation curve with a large enough effect; inconclusive = small, poorly fitted or top-dose-only effect; inactive = no such curve, though single readings can be large or run the other way; also: potency is read from the fitted curve at half-maximal effect; % of control where 0% means no effect; nearly all actives have a fitted effect of over 45% in size
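p53-null H1299 cells stably carrying temperature-sensitive p53-A138V and a BP100-luciferase reporter were pinned with compounds (4-point, 1:5 series) and held 24 hrs at 37 deg C. Luminescence was read 10 min after detection reagent.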
ClpP mod: qHTS Assay for Activators of ClpP; AID 651965, 2013; 340,000 tested, 1.9% active; Potency, µM (doses to about 57.5 µM), for the others: at the highest dose activity change, negative = active; ATP-dependent Clp protease proteolytic subunit (Bacillus subtilis (strain 168)), P80244; purified B. subtilis ClpP, FRET peptide cleavage, 20 min; active = well fitted falling curve with a large enough effect; inconclusive = small, poorly fitted or top-dose-only effect; inactive = no such curve, though single readings can be large or run the other way; also: potency is read from the fitted curve at half-maximal effect; the source files actives as falling curves though it sought activators and does not explain the sign; nearly all actives have a fitted effect of over 65% in size
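Purified B. subtilis ClpP, 10 microg/mL final in Tris/HCl pH8 with KCl, BSA, glycerol and Tween-20, cleaved an Abz/nitrotyrosine-quenched decapeptide. Fluorescence (ex 320, em 430) was read at 0 and 20 min at room temperature. Delta was normalized to 5.8 microM ADEP and DMSO/no-enzyme controls.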
Menin-MLL TR inh: inhibitors of human menin-MLL interaction, mutant MLL peptide; O00255; Menin + Texas Red MLL mutant peptide, fluorescence polarization; Potency, µM (highest dose often 61.6 µM), for inactives: at the top dose FP activity change, negative = inhibition, usual class: inhibitors; 270,000 tested, 0.23% active; AID 1768; active = well fitted inhibition curve with a large enough effect in the polarisation, with a control signal flat, not every such curve was filed as active; inconclusive = small, poorly fitted or top-dose-only effect, or effect the other way, or a change in a side signal; inactive = no such curve, though single readings can be large or run the other way; the % refers to the polarisation; also: potency is read from the fitted curve at half-maximal effect; % of control where 0% means no effect
Target sequence (O00255 whole entry, looked up): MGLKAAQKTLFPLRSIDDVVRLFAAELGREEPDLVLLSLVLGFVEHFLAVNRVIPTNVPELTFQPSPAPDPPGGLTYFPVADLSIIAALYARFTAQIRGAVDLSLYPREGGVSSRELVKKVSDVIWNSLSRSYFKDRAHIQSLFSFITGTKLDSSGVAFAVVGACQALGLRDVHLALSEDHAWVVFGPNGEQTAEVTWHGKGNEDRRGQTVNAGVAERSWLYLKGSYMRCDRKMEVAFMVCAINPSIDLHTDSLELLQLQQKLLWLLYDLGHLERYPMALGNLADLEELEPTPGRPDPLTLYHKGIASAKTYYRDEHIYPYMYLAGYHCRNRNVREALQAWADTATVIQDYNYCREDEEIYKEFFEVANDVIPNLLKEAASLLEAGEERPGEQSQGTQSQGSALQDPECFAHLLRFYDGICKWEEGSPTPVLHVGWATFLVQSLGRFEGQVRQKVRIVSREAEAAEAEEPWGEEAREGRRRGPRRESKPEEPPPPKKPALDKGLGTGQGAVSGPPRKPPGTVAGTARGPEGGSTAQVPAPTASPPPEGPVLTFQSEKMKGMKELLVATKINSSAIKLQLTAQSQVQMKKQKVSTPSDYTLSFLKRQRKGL
Menin MLL FP FL: menin-MLL binding inhibition, fluorescein peptide | Fluorescence polarization, fluorescein-MLL peptide displacement from menin | FP activity change, % at 61.4 µM | 290,000 tested, under 10 active | AID 1766; active = well fitted curve in the direction sought with a large enough effect in the polarisation, not every such curve was filed as active; inconclusive = small, poorly fitted or top-dose-only effect, or effect the other way, or a change in a side signal; inactive = no such curve, though single readings can be large or run the other way; the % refers to the polarisation; also: % of control where 0% means no effect
Active calls of the source: *; ? = inconclusive; / = not tested or not shown; [ ] = another dose, or the depositor's remark.

SMILES	CXXC DNA block	p53 reactivator	ClpP mod	Menin-MLL TR inh	Menin MLL FP FL
Cc1c2cnn(CC(=O)N3CCCCC3)c(=O)c2c(C)n1Cc1ccc(Cl)cc1	/	/	-26%	/	/
COc1c(Cl)cc(Cl)cc1/C=C(\C#N)c1nc2ccccc2[nH]1	/	/	20µM*	/	/
CCCn1c(-c2ccccc2)nc2c(=O)n(C)c(=O)[nH]c21	-5%	1%	?	-15%	5
COc1cc(C2C(C(=O)N3CCOCC3)=C(C)NC3=C2C(=O)CCC3)ccc1OC(C)=O (stereo not given)	-2%	4%	?	-13%	3
C=CCn1c(COc2cccc3ccc(C)nc23)nnc1SCC(=O)OC	1%	-4%	28µM*	0%	0
CCOC(=O)Cc1c(C)nc2c(-c3ccc(Cl)cc3)c(C)[nH]n2c1=O	-3%	3%	14µM*	-20%	5
CC(=O)[O][Al][O]C(C)=O	-4%	/	/	11%	6
O=C(Nc1cccc(-c2cn3ccccc3n2)c1)c1ccccc1	6%	-1%	-3%	8%	-5
Oc1ccc(NC(=S)Nc2ccc(F)cc2)cc1	8%	-14%	2%	1%	2
Cc1ccc(Cl)cc1NC(=O)N1CCN(C)c2ncccc21	/	/	5%	/	/
O=c1c(Cl)c(NCCO)ncn1-c1ccccc1	-2%	13%	28µM*	7%	4
Brc1ccc(-c2nnc(-c3ccco3)o2)cc1	-8%	?	37%	-4%	-1
O=C(NC1CC(=O)N(c2ccccc2)C1)c1ccc(S(=O)(=O)N2CCCCC2)cc1 (stereo not given)	/	/	0%	/	/
Cc1nc2cc(-c3cccc(Cl)c3)nn2c(N2CCN(C(=O)c3ccco3)CC2)c1C	74%	?	/	3%	-3
O=C(c1coc(=O)c(Br)c1)N1CCCc2ccccc21	-1%	28%	13µM*	31%	?
Cc1cccc(NS(=O)(=O)c2ccc(Oc3ccccc3)cc2)n1	-7%	-6%	22µM*	-25%	-1
O=S(=O)(c1ccc2ncccc2c1)N1CCN(c2nc(-c3cccs3)nc3ccccc23)CC1	/	/	32µM*	/	/
O=C(Nc1ccnn1C1CCN(Cc2ccc(Cl)cc2)CC1)C1CCCC1	2%	12%	2%	/	/
O=C(Nc1ccc(Nc2ccccc2)cc1)c1ccccc1F	-13%	-12%	/	?	3
Cc1ccc(N(C(=O)Cn2nnc3ccccc32)C(C(=O)NCc2ccco2)c2cccnc2)cc1 (stereo not given)	2%	27%	1%	8%	0
CCN(C(=O)C(=O)c1c(C)[nH]c2ccccc12)c1ccccc1	/	/	1%	/	/
COC(=O)c1ccc(C(=O)OC)c(NC(=O)CCC(=O)O)c1	-3%	3%	28µM*	3%	-2
CCc1nc(N2CCOCC2)c(C#N)c2c1COC(C)(C)C2	12%	3%	?	-4%	5
O=C(CN1CCCc2ccccc21)N/N=C/c1ccc(F)cc1F	-3%	1%	/	/	7
COc1ccccc1/C=C/c1nc2ccccc2[nH]1	/	/	4%	/	/
SMILES	CXXC DNA block	p53 reactivator	ClpP mod	Menin-MLL TR inh	Menin MLL FP FL
COc1ccc2[nH]c(=O)c(CN(Cc3cccs3)Cc3nnnn3C(C)(C)C)cc2c1	13%	-10%	32µM*	0%	1
CN(C)c1ccc(-c2c(C3C4C=CCCC4(C)C(=O)N3Cc3ccccc3)ccc3ccccc23)cc1 (stereo not given)	/	/	/	-2%	1
CCOC(=O)Cc1c(C)c2c(C)nn(-c3ccccc3)c2oc1=O	-4%	1%	35µM*	-12%	0
CCCCCOc1ccc(C(=O)N(Cc2ccccc2)C2CCS(=O)(=O)C2)cc1 (stereo not given)	/	/	0%	/	/
Cc1nc(N2CCOCC2)c(C#N)c2c1COC(C)(C)C2	7%	9%	32µM*	-15%	8
COc1cc2cc(C(c3nnnn3C3CCCC3)N3CCCCC3)c(=O)[nH]c2cc1OC (stereo not given)	9%	-1%	22µM*	-17%	0
COC(=O)c1ccc(COC(=O)c2ccccc2OC)cc1	-11%	22µM*	-12%	6%	0
COc1cccc(NC(=O)CNC(=O)Cn2c(C)cc3ccccc3c2=O)c1	/	/	-3%	/	/
C[C@H](NC(=O)OC(C)(C)C)C(=O)c1ccco1	/	/	-2%	/	/
CCOc1ccccc1CNC(=O)c1cc2c(=O)n(Cc3ccccc3)ccc2nc1C	/	/	4%	/	/
C/C(=N\N1C(=O)c2ccccc2NC1c1ccccc1)c1ccccc1O (stereo not given)	10%	8%	-3%	-1%	0
CC(C)=CC(=O)Nc1ccccc1C(N)=O	-4%	3%	-2%	-1%	-2
CC(=O)Nc1ccc(S(=O)(=O)N2CCN(c3nc(NC4CCCC4)c4ccccc4n3)CC2)cc1	39%	-6%	28µM*	42%	4
Cn1c(N)c(C(=O)COC(=O)CNS(=O)(=O)c2ccc(Cl)c(Cl)c2)c(=O)n(C)c1=O	-3%	6%	32µM*	-1%	1
CC(NC(=O)c1ccccc1NS(C)(=O)=O)c1ccccc1 (stereo not given)	-1%	1%	16µM*	-21%	1
COc1ccc2c(c1OC)C(=O)OC2c1ccc(O)cc1 (stereo not given)	/	/	-7%	/	/
CNc1oc(-c2ccc(OCc3ccccc3)cc2)nc1C#N	-13%	?	35µM*	35%	4
O=C(N/N=C/c1ccccc1)c1[nH]c2ccc(Br)cc2c1-c1ccccc1	4%	?	22µM*	-1%	1
CCOC(=O)C1CCN(C(=O)Nc2ccc3nccnc3c2)CC1	4%	22%	32µM*	0%	-1
c1ccc2[nH]c(NCCCc3cnc[nH]3)nc2c1	/	/	/	-18%	-4
Cc1cc(-c2ccccc2)c(C#N)c(N)n1	0%	/	32µM*	-5%	1
COc1ccc(NC(=O)c2oc3ccccc3c2NC(=O)c2cc(C)cc(C)c2)c(OC)c1	/	/	4%	/	/
Cc1ccc(-n2nc(CO)c(C(=O)NCCCCc3ccccc3)n2)cc1	/	/	10µM*	/	/
CCOC(=O)c1nn(-c2ccccc2)c(=O)cc1OCC(=O)Nc1cccc(OC)c1	/	4%	3%	/	/
CCCOc1ccc(C2=NC(c3ccc(F)cc3)=Nc3ccc(OC)cc3N2)cc1	/	/	-2%	/	/
CSc1nc(SCC(=O)O)c2c3c(sc2n1)COC(C)(C)C3	27%	-5%	3%	/	-1
Cc1ccc(NS(=O)(=O)c2ccc(NC(=O)C3CCCO3)cc2)cc1 (stereo not given)	-6%	-12%	32µM*	13%	-2
COc1ccc(N2CCN(C(=O)c3ccccc3N(C)S(=O)(=O)c3ccccc3)CC2)cc1	-7%	-21%	2%	/	/
